The values that follow come from PubChem BioAssay (NCI).

“And” between values parts separate entries of the source, which are not always exact repeats. Equal entries are not always repeated. About 83,000 compounds went through this panel and 20% of them were active in at least one assay; those are over-represented in the sample as a whole.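 How to read the values: 0–100, growth inhibition (40 = 60% inhibited); 0, no net growth; -100 to 0, cell death (-40 = 40% of starting cells died; -100 = all dead).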 The source made the active and inactive calls. The calls were made as follows: active = growth percent below 10; inactive = the rest.

The test has as its system MDA-MB-468 breast. Kind of test: NCI-60 one-dose screen, 48 h (100 = growth as untreated, 0 = no growth, -100 = all killed). Particulars: 10 µM unless noted.
Consider `O=c1oc2ccc(Cl)cc2c(=O)n1-c1ccc(I)cc1F`, for which the growth is 1.73% (active).
In the case of `CC12CC3CC1C(C(=O)O2)C3C(=O)O` (stereo unspecified), the growth was 103% (inactive).
The same measure for `Cc1c(Cl)cc(Cl)c(N)c1Cl`: 111% (inactive).
Regarding `N#C/C(=C/C=C/c1ccccc1)S(=O)c1ccccc1` (stereo unspecified), the growth was -56% (active).
The same measure for `CS(=O)(=O)c1ncc(-c2ccccc2)cn1`: 95.6% (inactive).
Then `O=C(Cc1nc2cc(Cl)c(Cl)cc2nc1CC(=O)c1ccccc1)c1ccccc1`, with -55% (active); and `CCN(CC)CCOc1ccc(C(=C(C)c2ccc(Cl)cc2)c2ccc(OCCN(CC)CC)cc2)cc1`, with -81.6% (active); and `Cc1ccc(S(=O)(=O)Oc2ccccc2-c2ccccc2)cc1`, with -3.07% (active).
Then `COc1cc(/C(Cl)=C/C=C/C(=O)c2c(C)[n+]([O-])c3ccc(Cl)cc3[n+]2[O-])cc(OC)c1OC`, with -11.2% (active).
For `O=C(Nc1ccc(Cl)cc1)c1cc(NCc2cc(O)ccc2O)ccc1O`, the growth is 81.2% (inactive).
The same measure for `CCCCOc1ccc(/C=N/Nc2cc(C)nc3ccc(Cl)cc23)cc1`: -65.9% (active); for `O=S(=O)(c1ccc(N/N=C\c2ccccc2)cc1)c1ccc(N/N=C/c2ccccc2)cc1`: 61% (inactive); for `COc1cc(-c2nn(-c3cccc(NC(=O)Nc4cc(C(F)(F)F)cc(C(F)(F)F)c4)c3)cc2-c2ccncc2)ccc1Cl`: -25.4% (active).
For the compound `CCN1C/C(=N\S(=O)(=O)c2ccccc2)N(CC)C1=S`, the growth is 97.7% (inactive).
The same measure for `CN(C)c1ccc(-c2ccc(-c3ccc(C(=N)N)c(F)c3)s2)cc1`: -83.6% (active); for `CO[C@H](C(=O)[C@@H](O)[C@@H](C)O)[C@@H]1Cc2cc3cc(O[C@H]4C[C@@H](O[C@H]5C[C@@H](O)[C@H](O)C(C)O5)[C@H](O)C(C)O4)c(C)c(O)c3c(O)c2C(=O)[C@H]1O[C@H]1C[C@@H](O[C@H]2C[C@@H](O[C@H]3C[C@](C)(O)C(=O)C(C)O3)[C@@H](O)C(C)O2)[C@H](O)C(C)O1` (stereo partly specified): -46.7% (active).
Then `Nc1ccc(C(OC(=O)c2cc3ccccc3c(Cc3c(O)c(C(=O)OC(c4ccc(N)cc4)(c4ccc(N)cc4)c4ccc(N)cc4)cc4ccccc34)c2O)(c2ccc(N)cc2)c2ccc(N)cc2)cc1`, with -23% (active).
For `C=CC(C)(O)CCC1C(=C)CCC2C(C)(C)CCCC12C` (stereo unspecified), the growth is 109% (inactive).
Then `O=C1OCC2=C1C(c1cccc(Cl)c1)c1cc3c(cc1N2CCO)CCC3` (stereo unspecified), with -9.35% (active); and `Cc1cnc(C(=O)Nc2nc3ccc(S(=O)(=O)Nc4ccc(C5(C(F)(F)F)CC5)cc4)cc3[nH]2)cn1`, with -26.2% (active).
Then `O=[N+]([O-])c1cnc(N2CCN(CC3CC3)CC2)nc1N1CCN(CC2CC2)CC1`, with 76.9% (inactive).
Then `COC(=O)[C@H](Cc1cnc[nH]1)NC(=O)[C@@H](NC(=O)Nc1cc(C(F)(F)F)cc(C(F)(F)F)c1)C(C)C`, with -60.9% [100 µM] (active); and `CC1(C)CC[C@]2(C(=O)O)CC[C@]3(C)C(=CC[C@@H]4[C@@]5(C)CC/C(=N\OCCC#N)C(C)(C)[C@@H]5CC[C@]43C)[C@@H]2C1`, with 106% (inactive).
`O=C(O)CCCc1cnc2c3sccc3nc(SCc3c(Cl)cccc3Cl)n12`: the growth was 60.9% (inactive).
With `CCN(CC)Cc1cc(Nc2c3ccc(Cl)cc3nc3c(C)cccc23)ccc1O`, the growth is -67% (active).
The same measure for `CCN(CC)CCCC(C)N(Cc1ccccc1)CC(O)c1ccc(Cl)cc1` (stereo unspecified): 91.2% (inactive) and 104% (inactive).
